The assay concerns the target Dickkopf-related protein 1 (Homo sapiens) (UniProt O94907). The experiment in a line: DKK1 binders on small-molecule microarrays, primary screen, biochemical, small-molecule microarray, 635 nm fluorescence scan (AID 1106).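 Further: score merges emission near 667 nm with signal to noise over three replicate slides.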 To be noted: DKK1 binding, higher = more signal.
Chain of Dickkopf-related protein 1 (Homo sapiens) (O94907 whole entry, looked up): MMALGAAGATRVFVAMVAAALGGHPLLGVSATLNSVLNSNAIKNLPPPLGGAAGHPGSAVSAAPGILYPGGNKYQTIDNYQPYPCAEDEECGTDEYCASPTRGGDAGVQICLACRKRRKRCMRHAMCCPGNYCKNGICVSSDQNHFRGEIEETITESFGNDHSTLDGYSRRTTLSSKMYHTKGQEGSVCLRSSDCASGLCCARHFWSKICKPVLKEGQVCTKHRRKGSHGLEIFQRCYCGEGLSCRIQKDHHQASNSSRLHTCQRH
Regarding `CC(C)C(O)C1C=CC2C(=O)N(C)C(=O)C2N1Nc1ccccc1` (stereo unspecified), the composite z-score is 0.4.

Compound `Cc1c(NC(=O)/C(C#N)=C/C=C/c2ccc(N(C)C)cc2)c(=O)n(-c2ccccc2)n1C` returned a composite z-score of 0.646.

For `COc1cc(CO)cc(I)c1O[C@H]1C=C(C(=O)NCCO)C[C@@H](N(Cc2ccc(F)cc2)C(=O)C2CCCO2)[C@@H]1O` (stereo partly specified), the composite z-score came to 0.208.

As to `O=C1C[C@@](C(=O)NCC(F)(F)F)(c2ccc([N+](=O)[O-])cc2)[C@@H](c2ccc(CO)cc2)N1C1CCCCC1`, the composite z-score came to 0.172.

`COC(=O)Cn1c(C(=O)N2CCCC2)cc2c1C[C@H]1CN(C(=O)c3ccccc3)[C@@](Cc3ccc(F)cc3)(C(=O)OC)[C@@H]21` had a composite z-score of -0.181.

For `O=C(CS)NCCCCCCNC(=O)[C@H]1C[C@H]2C(=O)N[C@@H](Cc3ccccc3)C(=O)N2[C@H]1c1cccc(OCCO)c1`, the composite z-score came out at 1.34.

As to `COc1cc2c(cc1OC)CN(C(=O)[C@H]1[C@@H]3C(=O)O[C@@H](c4ccccc4)[C@@H](c4ccccc4)N3[C@@H](c3ccc(OCCO)cc3)[C@]13C(=O)Nc1ccc(C#CC4(O)CCCCCC4)cc13)CC2`, the composite z-score stood at 1.31.

Take `O=C1O[C@H](c2ccccc2)[C@H](c2ccccc2)N2[C@H]1[C@@H](C(=O)O)[C@]1(C(=O)Nc3ccccc31)[C@H]2c1ccc(O)cc1`: the composite z-score was -0.836.

On to `CC(=O)N1Cc2ccccc2C[C@]2(N=C(c3ccc(OCCCO)cc3)O[C@@H]2c2ccccc2)C1=O`, for which the composite z-score was 0.275.

Compound `Cc1ccc(S[C@]2(C(=O)O)CC(=O)N(Cc3ccccc3Cl)[C@@H]2c2ccc(CO)cc2)cc1` gave a composite z-score of -0.817.

For the compound `COc1c(C)cc(-c2cc3c(c(-c4ccccc4)n2)[Si](C(C)C)(C(C)C)OC3)cc1C`, the composite z-score was 0.189.

The compound `O=C(CCCCCCC(=O)Nc1ccccc1)N/N=C/c1ccccc1` had a composite z-score of 0.328.

For the compound `CCOC(=O)C[C@H]1[C@H](OC(=O)Cc2ccc3c(c2)OCO3)[C@@H](NC(=O)C2CCCCC2)c2cc(OCCCO)ccc2N1C(=O)c1ccc2ccccc2n1`, the composite z-score is 1.65.

Turning to `O=C(NC1CC1)[C@@H]1c2ccccc2C(=O)N(Cc2ccccc2)[C@H]1c1ccc(CO)cc1`, the composite z-score was -0.551.

In turn, `NC(N)=NCc1cn(CCc2c[nH]c3ccccc23)nn1` returned a composite z-score of 1.6.

As for `COCCCNC(=O)[C@@]1(Sc2ccc(C)cc2)CC(=O)N(Cc2cc(C(F)(F)F)cc(C(F)(F)F)c2)[C@@H]1c1ccc(CO)cc1`, the composite z-score came to 0.585.

Consider `O=C1O[C@@H](c2ccccc2)[C@@H](c2ccccc2)N2[C@@H](c3ccc(O)cc3)[C@]3(C(=O)Nc4ccc(C#CC5=CCCCC5)cc43)[C@@H](C(=O)N3CCN(c4ncccn4)CC3)[C@H]12`, for which the composite z-score was 0.283.

Compound `COCCOC(=O)N1C(=O)[C@@]2(c3cc(C#CC4=CCCCC4)ccc31)[C@H](c1ccccc1OCCO)N1[C@H](c3ccccc3)[C@H](c3ccccc3)OC(=O)[C@H]1[C@@H]2C(=O)N1CCc2cc(OC)c(OC)cc2C1` registered a composite z-score of 0.356.

The compound `CC[C@H]1C2=C3C(CC[C@H]4C(OCc5ccc(F)cc5C(F)(F)F)OC[C@](C)([C@@H]34)N(C(=O)OC(C)(C)C)C2)C2COC(=O)OCC21` (stereo partly specified) came in with a composite z-score of -1.02.

As for `CO[C@H]1O[C@H](CO)[C@@H](OC(=O)Nc2ccccc2-c2ccccc2)[C@H](OC(=O)Nc2ccc3c(c2)OCO3)[C@@H]1OC(=O)Nc1ccc2c(c1)OCO2`, the composite z-score was found to be 0.279.

Regarding `COCCCNC(=O)[C@@]1(Sc2ccc(C)cc2)CC(=O)N(C2Cc3ccccc3C2)[C@@H]1c1ccc(CO)cc1I`, the composite z-score is -1.77.

For the compound `Cc1ccc(S[C@]2(C(=O)NCc3ccccc3)CC(=O)N(C(C)C)[C@@H]2c2ccc(CO)cc2I)cc1`, the composite z-score is -1.67.

Regarding `CC(C)C(O)C1C=CC2C(=O)N(C)C(=O)C2N1N(c1ccccc1)c1ccccc1` (stereo unspecified), the composite z-score is -1.07.

For `O=C1OCC=C[C@H]2OC34C=CCN(Cn5nnc6ccccc65)C(=O)[C@H]3N(CCCCCCO)C(=O)[C@@H]4[C@@H]12` (stereo partly specified), the composite z-score is -0.566.

`COC(=O)[C@@]1(Cc2ccccc2)[C@H]2c3cc(C(=O)N4CCCC4)n(Cc4cc(F)cc5c4OCOC5)c3C[C@H]2CN1C(=O)c1ccccc1` yielded a composite z-score of -0.66.

Consider `O=C(O)[C@H](Cc1ccccc1)n1cc(-c2ccccn2)nn1`, for which the composite z-score was determined as 0.227.

`CN(C)CCCNC(=O)[C@@]1(c2ccc([N+](=O)[O-])cc2)CC(=O)N(CC23CC4CC(CC(C4)C2)C3)[C@@H]1c1ccc(CO)cc1` registered a composite z-score of 0.54.

`CCOC(=O)C[C@H]1[C@H](OC(=O)c2ccc(-c3ccccc3)cc2)[C@@H](NC(=O)c2ccc3ccccc3n2)c2cc(OCCCO)ccc2N1C(=O)c1ccccc1`: the composite z-score came to 0.216.

With `CCOC(=O)C1=CC[C@@H](c2ccccc2)N(S(=O)(=O)c2ccc(C)cc2)C1`, the composite z-score turned out to be 0.107.

In the case of `CCOC(=O)[C@H]1C/C=C/C[C@H](C(=O)OCC)C(=O)O[C@H]2[C@@H](OC)O[C@H](CO)[C@@H](OC(=O)Nc3ccc(OC)cc3)[C@@H]2OC1=O`, the composite z-score turned out to be 0.46.

`COC(=O)[C@H](Cc1ccccc1)N1CC(/C=C/C2CC2)=C[C@@H]1[C@@H](O)Cc1ccccc1` returned a composite z-score of 1.2.

`Cc1ccc(F)cc1S(=O)(=O)N[C@@H]1CCN(Cc2ccc(Oc3ccccc3)cc2)C1`: the composite z-score stood at 0.47.

The compound `COCCOC(=O)N1C(=O)[C@@]2(c3cc(C#Cc4ccc(OC)cc4)ccc31)[C@H](C(=O)NC[C@H](O)c1ccccc1)[C@H]1C(=O)O[C@H](c3ccccc3)[C@H](c3ccccc3)N1[C@@H]2c1ccc(O)cc1` had a composite z-score of 0.95.

`CN(C)CCCNC(=O)[C@@H]1c2ccccc2C(=O)N(CC23CC4CC(CC(C4)C2)C3)[C@H]1c1ccc(CO)cc1`: the composite z-score turned out to be 0.872.

In turn, `CCOC(=O)[C@@H]1[C@@H]2C(=O)N(CC)C(=O)[C@@H]2C[C@@H]1Sc1ccccc1` returned a composite z-score of -0.174.

In turn, `CC(C)C(=C=CC[C@@H](O)c1ccccc1OCCO)C[C@@H](O)COCc1ccccc1` had a composite z-score of -0.691.

For the origin of these results see PubChem BioAssay.
